ALDH1A1 block: blocks purified human ALDH1A1 activity; P00352; Purified ALDH1A1, NADH fluorescence, propionaldehyde substrate; Potency, µM (doses to about 75.3 µM), for inactives: at the top dose activity, negative = inhibition, actives largely listed as inhibitors; 220,000 compounds, 7.3% hits; AID 1030; active = well fitted inhibition curve with a large enough effect, not every such curve was filed as active; inconclusive = small, poorly fitted or top-dose-only effect, or another doubt; inactive = no such curve, though single readings can be large or run the other way;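 also: plate controls were no enzyme wells and a reference inhibitor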
VP16 counter: inhibits Gal4-VP16 luciferase reporter, ROR gamma counter-screen | Drosophila S2 Gal4-VP16 UAS-luciferase, luminescence, 20 h | Potency, µM (doses to about 53.6 µM), inactives show top-dose activity, negative = inhibition, actives largely listed as inhibitors | 310,000 compounds, 3.5% hits | AID 2546;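 also: Gal4-VP16 expression switched on by copper sulfate through the metallothionein promoter; nearly all actives have a fitted effect of over 50% in size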
PLK1 PBD inh: inhibitors of human PLK1 polo-box domain binding. Potency, µM, for the others: max response, negative = inhibition, most hits filed as inhibitors. AID 720504. 360,000 compounds, 2.8% hits. P53350. Plk1 PBD binding of FITC phosphopeptide, fluorescence polarization; also: series mostly up to about 57 µM; nearly all actives have a fitted effect of over 65% in size
Target sequence (P53350 whole entry, looked up, the tested form may be a part): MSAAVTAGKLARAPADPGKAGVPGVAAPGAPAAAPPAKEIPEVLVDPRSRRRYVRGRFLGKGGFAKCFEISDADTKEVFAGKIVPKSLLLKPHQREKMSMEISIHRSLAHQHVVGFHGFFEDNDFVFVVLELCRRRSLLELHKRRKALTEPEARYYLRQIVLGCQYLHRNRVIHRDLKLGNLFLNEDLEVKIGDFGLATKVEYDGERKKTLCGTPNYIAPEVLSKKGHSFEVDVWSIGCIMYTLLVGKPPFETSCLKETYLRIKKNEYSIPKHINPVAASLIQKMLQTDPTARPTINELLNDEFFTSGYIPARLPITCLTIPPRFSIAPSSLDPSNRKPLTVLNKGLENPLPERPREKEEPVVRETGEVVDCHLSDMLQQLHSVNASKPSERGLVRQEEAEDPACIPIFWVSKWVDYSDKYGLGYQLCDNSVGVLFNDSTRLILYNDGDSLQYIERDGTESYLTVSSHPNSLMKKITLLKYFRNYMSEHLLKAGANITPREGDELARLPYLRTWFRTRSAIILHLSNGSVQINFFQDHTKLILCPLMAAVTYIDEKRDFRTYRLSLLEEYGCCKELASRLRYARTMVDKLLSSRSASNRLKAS
Sfp inh: inhibitors of Bacillus subtilis Sfp phosphopantetheinyl transferase; Q9F4F7; Biochemical Sfp PPTase activity, qHTS; Potency, µM, inactives show largest response in the series, negative = inhibition, most hits filed as inhibitors; 310,000 compounds, 3.5% hits; AID 1490;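 also: the enzyme is Sfp with the accession as filed and its product quenches rhodamine fluorescence; 0% = enzyme reaction without inhibitor and -100% = no enzyme wells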
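Buffer: 50 mM Hepes-Na pH 7.6, 10 mM MgCl2, 0.01% Nonidet P-40, 0.01% BSA. Enzyme 15 nM, pre-exposed to compound 15 min; substrates then added and fluorescence change tracked over 30 min.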
RORg inh: ROR gamma (mouse) transcription inhibition. P51450. Drosophila S2 Gal4-RORgamma UAS-luciferase reporter, 20 h. Potency, µM (top dose mostly 53.6 µM), for the others: at the top dose activity change, negative = inhibition, hits mostly inhibitors. 310,000 compounds, 5.4% hits. AID 2551; also: nearly all actives have a fitted effect of over 60% in size
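Drosophila Schneider cells stably carrying a metallothionein-driven Gal4 DBD–ROR gamma fusion and a UAS-Photinus luciferase reporter were exposed to compound for 1 hr, then induced with copper sulfate (700 uM final) for 20 hr at ambient temperature before luminescence reading.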
* hit, by the source's call; ? = inconclusive; . = not tested or not shown; [ ] = another dose, or the depositor's remark. An excerpt weighted towards active compounds, which were near 12% of everything screened. Unless noted, calls follow the shape of the dose curve; as a rule, active = well fitted curve in the direction sought with a large enough effect; inconclusive = small, poorly fitted or top-dose-only effect, or another doubt; inactive = no such curve, though single readings can be large; an effect the other way counts as inactive or inconclusive. Unless noted, % is scaled to controls: 0 for no effect and ±100 for the full control effect; potency is read from the fitted curve at half-maximal effect.

SMILES | ALDH1A1 block | VP16 counter | PLK1 PBD inh | Sfp inh | RORg inh
CCN1C(=O)/C(=C/c2cn(C)nc2C)SC1=S | 4µM* | 20% | 0% | -7% | 0%
COc1ccc(NC(=S)N2CCCN(Cc3cccc(Cl)c3)C2)cc1 | -5% | 3%[10 µM] | -16% | 21% | 13µM*
C/C(=C\c1ccco1)C1C(C#N)=C(N)OC2=C1C(=O)CC(C)(C)C2 (stereo not drawn) | 13µM* | 15% | -13% | 20µM* | 34%
O=C(NC1CC2CCCC(C1)N2Cc1ccccc1)C1CCCCC1 (stereo not drawn) | 6% | 7% | -8% | 22% | -26%
CCN(CC)CCNc1c(C)cc(CO)c(Cl)c1C | . | . | -11% | . | .
O=S(=O)(Nc1ccc(C(O)(C(F)(F)F)C(F)(F)F)cc1)c1cccc2ccccc12 | . | . | -4% | . | .
CC(C)(C)NC(=O)C(c1ccc(C(F)(F)F)cc1)n1c(=O)c(-c2cc3ccccc3[nH]2)nc2ccccc21 (stereo not drawn) | . | . | -5% | . | .
NC(=O)c1c(N)[nH]c(C(=O)c2ccccc2)c1-c1ccccc1Br | . | . | -4% | . | .
CCC1(C)NC(=O)N(CC(=O)Nc2sc3c(c2C(=O)OC)CCCCC3)C1=O (stereo not drawn) | ? | -1% | -23% | 6% | ?
Cc1ccc(NC(=S)N2CCCC(c3nc4ccc(C)cc4[nH]3)C2)c(C)c1 (stereo not drawn) | -3% | ? | -8% | -8% | 1%
O=C1C=C(c2ccccc2)C[C@H](c2cccs2)[C@H]1n1cnc([N+](=O)[O-])c1 | ? | -6% | -4% | -12% | -1%
Cc1ccc(Nc2nc(N)nc(CN3CCN(Cc4ccc5c(c4)OCO5)CC3)n2)cc1C | 7.9µM* | 1% | -9% | 6% | ?
CCOC(=O)CN1C(=O)C(O)(C2CCc3ccccc3C2=O)c2ccccc21 (stereo not drawn) | 3.2µM* | -2% | -7% | 13% | 8%
COc1cccc(C(=O)NC(=S)Nc2ccc(Cl)cc2C(=O)O)c1 | . | 7.1µM* | ? | 50µM* | 10µM*
Cc1ccc2cc(C(c3nnnn3Cc3ccccc3)N3CCc4ccccc43)c(=O)[nH]c2c1 (stereo not drawn) | 18µM* | 2% | 0% | -11% | 0%
CCOC(=O)c1ccccc1NS(=O)(=O)c1ccc(S(=O)(=O)N2CCCC2)cc1 | 22µM* | 13% | -14% | 2% | -10%
CNC(=S)NNC(=O)c1sc2cc(C(F)(F)F)cnc2c1-c1cccnc1 | ? | -2% | ? | 19% | 18µM*
C=C(CCC(=O)c1ccccc1)C(=O)c1ccccc1 | ? | 11µM* | -12% | -19% | 13µM*
CN(Cc1nc2ccccc2n1C)c1ccccc1 | . | ? | -10% | -1% | 11µM*
Nc1nnc(-c2ccccc2)c(-c2ccccc2)n1 | -15% | -5% | -8% | 19% | -7%
CC(NC(=O)Cn1cc(C(=O)C2CC2)c2ccccc21)c1ccccc1 (stereo not drawn) | -4% | 2% | 30µM* | 14% | 29%
COc1ccc(/C=C/C(=O)NC(=S)N2CCSCC2)cc1 | ? | 13µM* | -20% | 9% | 3.5µM*
Cc1ccc(OCCCC(=O)Nc2nc3ccccc3[nH]2)cc1 | 7% | -5% | 3% | 20% | 6.3µM*
COc1cccc(Cn2c(=O)c(-c3cn(C)c4ccccc34)nc3cnc(N4CCNCC4)nc32)c1 | ? | ? | . | ? | 20µM*
Cc1c(C(=O)N(C)Cc2ccc(F)cc2)sc(=O)n1Cc1ccc(Cl)c(Cl)c1 | . | . | -3% | . | .
SMILES | ALDH1A1 block | VP16 counter | PLK1 PBD inh | Sfp inh | RORg inh
CCCc1cc(=O)oc2c(CN3CCOCC3)c(O)ccc12 | ? | 1% | -1% | 4% | 22%
CCN1C(=O)C(CC(=O)Nc2ccc(OC)cc2)N(CCc2ccc(F)cc2)C1=S (stereo not drawn) | 14µM* | -1% | -15% | 13% | 43%
COc1ccc(NC(=O)CC2C(=O)N(C)C(=S)N2Cc2cccs2)cc1 (stereo not drawn) | 0% | 18% | -3% | -4% | ?
COC(=O)/C=C1/S/C(=N/NC(=O)c2ccccc2OC)NC1=O | . | -1% | 1% | -5% | -38%
O=C(CNC(=O)c1ccccc1F)NCCOc1ccccc1Cl | 4% | -1% | 27µM* | 1% | -2%
C/C(Cl)=C\Cn1c(O)c(N=O)c2ccccc21 | ? | ? | -6% | 6% | 32%
CCOC(=O)Cc1c(-c2cccc(Br)c2)nc2c3ccccc3ccn12 | . | . | -8% | . | .
CC1CN(C(=S)Nc2cccc([N+](=O)[O-])c2)CC(C)O1 (stereo not drawn) | . | 4% | -6% | 1% | -2%
O=C1OC2(CCCCC2)OC(=O)C1=CNc1ccc2c(c1)OCO2 | 0.89µM* | -17% | -4% | 1% | 0%
COc1ccc(/C=N/NC(=O)CNC(=O)c2cccs2)cc1 | -17% | -3% | -4% | 9% | 7%
COc1ccc(C(=O)NNc2ccccc2)cc1OC | 22µM* | -8% | -24% | 6% | -10%
Cc1c(C)c2c(OCC(=O)NCC(=O)NCC(=O)O)cc3c(c2oc1=O)CCC(C)(C)O3 | . | -2% | 12µM* | 15% | 6%
CC(C)COC(=O)N1CCCCC1c1cc(C(=O)NCc2cccnc2)no1 (stereo not drawn) | . | . | -8% | . | .
Cc1ccc(Cn2c(O)c(N=O)c3ccccc32)cc1 | 6% | ? | -7% | -18% | -23%
O=C(Nc1ccc(Oc2ccccc2)cc1)c1ccc2nc([C@@H]3O[C@H](CO)[C@H](O)[C@H](O)[C@H]3O)[nH]c2c1 | . | . | -5% | . | .
COCCNC(=O)C1(C)CCN(C(=O)c2ccc(SC(F)(F)F)cc2)C1 (stereo not drawn) | . | . | -8% | . | .
COc1cccc(-c2cc(NCc3cccs3)ncn2)c1 | ? | 10% | . | -20% | -32%
Cc1cccc(/N=C/c2c(O)cc(C)oc2=O)n1 | ? | . | -5% | -14% | 29%[0.365 µM]
CC1CCC2C(=O)OC(CN3C(=O)c4ccccc4C3=O)CN2C1c1ccc(Br)cc1 (stereo not drawn) | ? | 1%[10 µM] | . | 8% | -4%[10 µM]
Cc1cc(C)c(S(=O)(=O)NCC2CCC(C(=O)NCCCN3CCC(C)CC3)CC2)c(C)c1 (stereo not drawn) | . | -5% | 24µM* | -3% | 9%
COc1ccc(NC(=O)c2ccc(-n3cccn3)c([N+](=O)[O-])c2)cc1 | ? | 10% | -10% | 12% | 17%
Cc1cc(C)nc(SCc2ccc(C(=O)NN=C3CCCC3)cc2)n1 | 2.8µM* | -4% | 1% | 6% | -38%
